The values that follow come from PubChem BioAssay AID2417 (National Center for Advancing Translational Sciences (NCATS), 2010).

In all, about 140,000 compounds went through this assay and about 4,300 (3.1%) were called active. Not shown: some 21% with an inconclusive outcome.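 Rule for the calls: active = readout at or below -70, meaning at least 70% loss of cells showing the perinucleolar compartment, a nuclear body marking cancer cells; inconclusive = readout between -30 and a set limit; inactive = the rest.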 The list comes from a sample in which actives are over-represented; it also holds similar structures and randomly drawn compounds.

A short description of this assay: High Content Assay for Compounds that inhibit the Assembly of the Perinucleolar Compartment.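 Note: plate controls were DMSO wells for no effect and camptothecin positive control wells for full effect.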 Conditions: PC3M PTB-GFP, PNC prevalence imaging, 16 h; at 10 µM; active compounds read low. The gist of the method:
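PC3M cells stably expressing PTB-GFP, 750–1000 cells/well, treated 16 h at 37 °C with compound (23 nl of library stock), in duplicate. After paraformaldehyde fixation and Hoechst stain, imaged at 20x; PNC prevalence scored by image analysis.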
As for `O=C(COC(=O)/C=C/c1cccc(Cl)c1)NCCc1ccccc1`, the activity change (PNC), negative = inhibition was -23.6% (inactive). In the case of `Cn1nnnc1SCC(=O)Nc1ccccc1C(=O)NC1CC1`, the activity change (PNC), negative = inhibition is -17.1% (inactive). The value for `CCCCc1cc(=O)oc2cc(C)cc(OCc3nn[nH]n3)c12` was 9.68% (inactive); that for `C=CCn1c(SCC(=O)c2ccc(Br)cc2)nnc1C(C)NC(=O)Cc1ccc(OC)cc1` (configuration not stated) was 11.4% (inactive). On to `CC(C)C(C)NC(=O)COc1ncnc2ccccc12` (configuration not stated), for which the activity change (PNC), negative = inhibition is 23% (inactive). Turning to `COc1ccc(NC(=S)NC2CCS(=O)(=O)C2)cc1` (configuration not stated), the activity change (PNC), negative = inhibition was 36.6% (inactive).

`Cc1nc(SCC(=O)Nc2cc(C)on2)c2c3c(sc2n1)CCCC3`: the activity change (PNC), negative = inhibition was -9.46% (inactive). Turning to `Cc1nc2ccccc2c(=O)n1CCCn1ccnc1`, the activity change (PNC), negative = inhibition is -81.9% (active). In the case of `COc1ccc(NS(=O)(=O)c2cc(NC(=O)/C=C/c3cc(OC)c(OC)c(OC)c3)ccc2N2CCCCC2)cc1` it was -0.688% (inactive); in that of `Cc1ccc(S(=O)(=O)N(CC(=O)Nc2cccc([N+](=O)[O-])c2)Cc2ccc(Cl)cc2)cc1`, 34.5% (inactive). In the case of `O=C(Oc1ccccc1C(=S)N1CCCCC1)c1cc([N+](=O)[O-])cc([N+](=O)[O-])c1` it was -100% (active). Consider `Cn1ncc2c(NNC(=O)Cc3cccc4ccccc34)ncnc21`, for which the activity change (PNC), negative = inhibition is -13.1% (inactive).

As for `O=C(O)CCC(=O)Nc1ccc(N2CCOCC2)cc1`, the activity change (PNC), negative = inhibition was -23.8% (inactive).

For the compound `NC1=NC(=O)C(Cc2cccc(Cl)c2Cl)S1` (configuration not stated), the activity change (PNC), negative = inhibition was -13.4% (inactive). For `COc1cc(C(=O)Nc2cc(C(F)(F)F)ccc2N2CCOCC2)ccc1O`, the activity change (PNC), negative = inhibition is 44.6% (inactive). Consider `COc1ccc(/C(C)=N/Nc2cc(C(F)(F)F)ccc2Cl)c(OC)c1`, for which the activity change (PNC), negative = inhibition is -13.2% (inactive). As for `CCOC(=O)C1C(=O)NCC1c1ccccc1` (configuration not stated), the activity change (PNC), negative = inhibition was -16.9% (inactive). In the case of `Cc1cccc(NC(=S)N(CCN(C)C)C(C)c2ccco2)c1` (configuration not stated) it was 5.52% (inactive); in that of `CN1CCC(=NNC(=O)c2ccc(N(Cc3ccc(Cl)cc3)S(C)(=O)=O)cc2)CC1`, -4.47% (inactive); in that of `OC(COCC1COc2ccccc2O1)CN1CCN(c2ccc(F)cc2)CC1` (configuration not stated), -2.15% (inactive).

For `Cc1cc(/C=C2\SC(=Nc3ccc(N4CCOCC4)cc3)N(C)C2=O)c(C)n1-c1cccnc1`, the activity change (PNC), negative = inhibition is -27.8% (inactive). As for `COC(=O)c1ccc(CSc2ccc3nnc(-c4ccccc4)n3n2)o1`, the activity change (PNC), negative = inhibition is -97.8% (active). Regarding `CC(C)NC(=S)N1CCN(C(c2ccccc2)c2ccccc2)CC1`, the activity change (PNC), negative = inhibition was 12% (inactive). With `CCOC(=O)c1cc2n(c1N)-c1ccccc1C2=O`, the activity change (PNC), negative = inhibition was 32% (inactive).

For the compound `COC(=O)c1ccc(CSc2nc3ccccc3c(=O)n2-c2cccc(OC)c2)o1`, the activity change (PNC), negative = inhibition is 7.85% (inactive). In the case of `CN(CC(=O)Nc1ccc(N2CCOCC2)cc1)CC(=O)Nc1ccccc1[N+](=O)[O-]` it was -100% (active).

Consider `Cc1ccc(S(=O)(=O)N(NC2=NS(=O)(=O)c3ccccc32)C(=O)c2ccccc2)cc1`, for which the activity change (PNC), negative = inhibition was 35.5% (inactive). The value for `COc1cc(C2C(N3C(=O)c4ccccc4C3=O)C(=O)N2c2ccc(C)c(C)c2)cc(OC)c1OC` (configuration not stated) was 31.7% (inactive); that for `CCCCN(C)c1ccc([N+](=O)[O-])cc1` was 22.3% (inactive); that for `O=C(O)C1CC(=O)N(Cc2cccnc2)C1` (configuration not stated) was -9.97% (inactive). The value for `Cn1c(=O)n(C)c2cc(C(=O)Nc3ccc4c(c3)OCO4)ccc21` was -87% (active); that for `CC1CN(C(=O)c2ccccc2NS(=O)(=O)c2cccc([N+](=O)[O-])c2)CC(C)O1` (configuration not stated) was 25.2% (inactive). The value for `COc1ccc(-c2csc(NC(=O)COC(=O)c3ccc(Br)o3)n2)cc1` was -8.03% (inactive); that for `CC(=O)Nc1ccc(N2CCOCC2)c(C(=O)Nc2cccc(C)c2)c1` was -7.92% (inactive); that for `CCOC(=O)CNC(=O)/C=C/c1c(Cl)cccc1Cl` was -123% (active).

In the case of `CC(C)N1C(=O)N(c2ccccc2)C(C)(O)CC1(C)C` (configuration not stated), the activity change (PNC), negative = inhibition is -24.7% (inactive). In the case of `COc1cccc2c(O)cc(=O)n(C)c12` it was 3.35% (inactive); in that of `O=C(c1ccc2c(c1)OCO2)N1CCN(C(=O)c2ccco2)CC1`, 54.5% (inactive); in that of `CC(=O)Nc1ccc(NC(=O)C(C)OC(=O)c2ccccc2C(=O)c2ccc(Cl)c([N+](=O)[O-])c2)cc1` (configuration not stated), 14.8% (inactive). As to `O=C(c1ccc(CSc2ccccc2)cc1)N1CCCCCC1`, the activity change (PNC), negative = inhibition was -13.8% (inactive). For `O=C(c1ccc(-n2cnnn2)cc1)N1CCN(C(c2ccccc2)c2ccccc2)CC1`, the activity change (PNC), negative = inhibition is -100% (active). Consider `CCOC(=O)c1c(NC(=O)Cn2nc(C(F)(F)F)cc2C)sc2c1CCC2`, for which the activity change (PNC), negative = inhibition is 36.1% (inactive).

Regarding `COc1ccccc1OCc1ccc(C(=O)N2CCN(C)CC2)o1`, the activity change (PNC), negative = inhibition is -19.3% (inactive).

Take `CCOc1ccc2nc(Nc3nc4ccc(NC(C)=O)cc4s3)sc2c1`: the activity change (PNC), negative = inhibition is 10% (inactive). In the case of `O=C(NCCc1ccccc1)/C(=C\c1ccc([N+](=O)[O-])cc1)NC(=O)c1ccccc1` it was -6.81% (inactive); in that of `CC(C)Oc1ccc(CC(=O)NNC(=S)Nc2ccc(Br)cc2)cc1`, -113% (active); in that of `CCOC1CCCCC1NS(=O)(=O)c1ccc(Cl)cc1` (configuration not stated), 21.4% (inactive). The value for `N#C/C(=C\c1ccccc1C(F)(F)F)C(=O)Nc1ccccc1F` was -16.5% (inactive); that for `COCCCn1c2nc3ccccc3nc2c2c(=O)n(Cc3ccc(Cl)cc3)c(C)nc21` was 39.8% (inactive); that for `COC(=O)c1sccc1NC(=O)c1cc(OC)c(OC)c(OC)c1` was 81.2% (inactive).

As to `Cc1ccc(NC(=O)c2sccc2C)cc1[N+](=O)[O-]`, the activity change (PNC), negative = inhibition is -105% (active). In the case of `O=C(Nn1c(-c2ccccc2)nc2ccccc2c1=O)c1ccc([N+](=O)[O-])cc1` it was 38.7% (inactive). The value for `Cc1ccc(N2CCN(c3ccc(C)cc3)C2c2ccccn2)cc1` was -81.6% (active); that for `CCCc1cc(-c2nc(-c3ccc(C)cc3)cs2)ccn1` was 10.4% (inactive). As for `CC1CCN(C(=O)c2ccc(S(=O)(=O)Cc3cc(F)ccc3F)c([N+](=O)[O-])c2)CC1`, the activity change (PNC), negative = inhibition is 25.9% (inactive). Turning to `CCCC(=O)Nc1ccc(C(=O)N/N=C/c2ccc[nH]2)cc1`, the activity change (PNC), negative = inhibition is -29.4% (inactive). The value for `Cc1nn(C)c(C(=O)NNC(=S)NC2CCCCC2)c1Cl` was 8.24% (inactive).
